These results are taken from PubChem BioAssay (EPA / NIEHS).

SMILES strings stand for the structures. Where “and” joins values, the source holds several entries; their conditions need not be identical. Equal values may be shown once. Inconclusive results are not listed. Some compounds were tested as several samples or in several runs, with calls that do not always agree. Calls of active or inactive are those of the source. The calls were made as follows, unless noted: active = hit-call score of the fitted dose curve at least 0.9, where 1 is the maximum; inactive = score below 0.9.

A word on the AC50: it is the concentration giving half of the maximal activity seen.

Read-out in assay [1]: Monocyte Chemoattractant Protein-1 (MCP1), CCL2 (gene 6347)
Kind of assay: BSK_LPS_MCP1: BioMAP Diversity Plus: LPS Assay for Monocyte Chemoattractant Protein-1 (MCP1) Biomarker Activity (AID 2283081).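 As to AC50: secreted MCP-1 protein quantified by ELISA in culture supernatant.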 As to conditions: primary human HUVEC with PBMC; actives raise or lower the signal. The procedure, abridged: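 LPS-stimulated HUVEC/PBMC co-culture; chemical, 24 h; MCP-1 by ELISA; bidirectional fit vs DMSO; cytotoxicity via SRB (0.1% stain, 10% TCA fix, 560 nm) in parallel wells.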

Assay [2] can be described thus: BSK_LPS_PGE2: BioMAP Diversity Plus: LPS Assay for Prostaglandin E2 (PGE2) Biomarker Activity (AID 2283082).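 As to AC50: secreted prostaglandin E2 measured by ELISA in LPS-stimulated co-culture.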 As to conditions: primary human HUVEC with PBMC; actives raise or lower the signal. The procedure, abridged:
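LPS-activated HUVEC/PBMC co-culture; cmpd dosed, 24 h; PGE2 by ELISA; bidirectional fit vs DMSO; SRB (0.1%, TCA-fixed, 560 nm) in parallel plates for overt cytotox.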

Read-out in assay [3]: Macrophage colony-stimulating factor (MCSF), CSF1 (gene 1435)
Kind of assay: BSK_LPS_MCSF: BioMAP Diversity Plus: LPS Assay for Macrophage colony-stimulating factor (MCSF) Biomarker Activity (AID 2283083). As to conditions: primary human HUVEC with PBMC; actives raise or lower the signal. The method, boiled down: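 Compound is added to a human vascular primary co-culture of umbilical vein endothelium and blood mononuclear cells. After 24 h, M-CSF is quantified by ELISA. Signal changes are fitted in both directions against DMSO.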

Read-out in assay [4]: Tissue Factor, F3 (gene 2152)
Description: BSK_LPS_TissueFactor: BioMAP Diversity Plus: LPS Assay for Tissue Factor Biomarker Activity (AID 2283084). As to conditions: primary human HUVEC with PBMC; actives raise or lower the signal. The method, boiled down:
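In this co-culture system of umbilical vein endothelium with PBMC, stimulated with LPS, cell-surface CD142 is detected by ELISA at 24 h. Endpoint values derive from bidirectional fitting, DMSO serving as baseline.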

Read-out in assay [5]: Tumor necrosis factor (Homo sapiens) (UniProt P01375)
Description: BSK_LPS_TNFa: BioMAP Diversity Plus: LPS Assay for Tumour Necrosis Factor alpha (TNFa) Biomarker Activity (AID 2283085). As to conditions: primary human HUVEC with PBMC; actives raise or lower the signal. The method, boiled down: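 Read-out is ELISA of TNFa in primary human endothelial cell–PBMC co-cultures at 24 h after compound. Activity in either direction was fitted against DMSO.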

Read-out in assay [6]: Vascular cell adhesion molecule 1 (VCAM1), VCAM1 (gene 7412)
Kind of assay: BSK_LPS_VCAM1: BioMAP Diversity Plus: LPS Assay for Vascular cell adhesion molecule 1 (VCAM1) Biomarker Activity (AID 2283086). The following applies: primary human HUVEC with PBMC; actives raise or lower the signal. The procedure, abridged: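 HUVEC + PBMC co-culture, LPS system; compound 24 h; VCAM-1 by ELISA; bidirectional fit vs DMSO control; parallel SRB (0.1%, TCA-fixed, 560 nm) for cytotoxicity.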

Read-out in a further assay: CD38, CD38 (gene 952)
Kind of assay: BSK_SAg_CD38: BioMAP Diversity Plus: SAg Assay for CD38 Biomarker Activity (AID 2283087). As to conditions: primary human HUVEC with PBMC; actives raise or lower the signal. The method, boiled down: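 Human HUVEC plus PBMC co-culture stimulated with superantigen; CD38 measured by ELISA 24 h after chemical dosing. Fluorescence read-out, bidirectional fit against DMSO; cytotoxicity tracked in parallel by SRB and Alamar Blue.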

Read-out in a further assay: CD40, CD40 (gene 958)
Kind of assay: BSK_SAg_CD40: BioMAP Diversity Plus: SAg Assay for CD40 Biomarker Activity (AID 2283088). The following applies: primary human HUVEC with PBMC; actives raise or lower the signal. The procedure, abridged: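 Fluorescence ELISA read-out of CD40 from umbilical vein endothelium plus peripheral blood mononuclear cells, sampled 24 h after dosing. Values come from bidirectional curve fitting with DMSO as baseline.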

Read-out in a further assay: CD69, CD69 (gene 969)
Description: BSK_SAg_CD69: BioMAP Diversity Plus: SAg Assay for CD69 Biomarker Activity (AID 2283089).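 As to AC50: cell surface CD69 protein quantified by ELISA with fluorescence detection.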 As to conditions: primary human HUVEC with PBMC; actives raise or lower the signal. The method, boiled down:
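ELISA, fluorescence read-out: CD69 on human umbilical vein endothelial cell + PBMC co-culture, 24 h post-dosing. Gain or loss of signal fitted bidirectionally against DMSO baseline.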

Read-out in assay [7]: Monocyte Chemoattractant Protein-1 (MCP1), CCL2 (gene 6347)
Description: BSK_SAg_MCP1: BioMAP Diversity Plus: SAg Assay for Monocyte Chemoattractant Protein-1 (MCP1) Biomarker Activity (AID 2283090). As to conditions: primary human HUVEC with PBMC; actives raise or lower the signal. The procedure, abridged: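 MCP-1 levels in the endothelial–PBMC SAg co-culture were quantified by ELISA at 24 h post-dosing; both increases and decreases versus DMSO scored. Cytotoxicity monitored by SRB total protein in parallel cultures.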

Read-out in assay [8]: E-selectin (Homo sapiens) (UniProt P16581)
Description: BSK_SAg_Eselectin: BioMAP Diversity Plus: SAg Assay for Eselectin Biomarker Activity (AID 2283091). As to conditions: primary human HUVEC with PBMC; actives raise or lower the signal. The procedure, abridged: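 Primary human endothelial cells and peripheral blood mononuclear cells were co-cultured and exposed to chemical for 24 hours. E-selectin levels were then quantified by ELISA, with bidirectional curve fitting normalised to DMSO controls.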

A short description of assay [9]: BSK_SAg_PBMCCytotoxicity: PBMC Cytotoxicity Assessment in the BioMAP Diversity Plus: SAg Assay (AID 2283093).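 Also: PBMC viability measured as Alamar Blue reduction fluorescence at 546/580 nm; fitted both ways against DMSO so a hit may be loss or gain of signal.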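 As to AC50: PBMC superantigen activated with SEB plus TSST-1 one hour after compound addition.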 The following applies: primary human HUVEC with PBMC. The method, boiled down:
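HUVEC/PBMC co-culture; PBMC exposed to chemical 1 h before SEB and TSST-1 activation (20 ng/mL each), incubated 90 h, then Alamar Blue 6 h, fluorescence 546/580 nm. Bidirectional fit versus DMSO baseline.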

Read-out in assay [10]: Interleukin-8 (IL8), CXCL8 (gene 3576)
Kind of assay: BSK_SAg_IL8: BioMAP Diversity Plus: SAg Assay for Interleukin-8 (IL8) Biomarker Activity (AID 2283094). As to conditions: primary human HUVEC with PBMC; actives raise or lower the signal. The procedure, abridged: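 ELISA read-out of IL-8 in a primary human vascular co-culture (umbilical vein endothelium plus PBMC), taken 24 h after compound addition. Values derive from bidirectional fits against DMSO negative controls.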

A short description of assay [11]: BSK_SAg_Proliferation: Cell Proliferation Assessment in the BioMAP Diversity Plus: SAg Assay (AID 2283095).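 Also: relative cell number as total protein by SRB absorbance in sub-confluent culture.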 As to conditions: primary human HUVEC with PBMC. The procedure, abridged:
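Cells (endothelium plus PBMC, human primary) were dosed with chemical, cultured 96 h, fixed in 10% TCA and stained with 0.1% SRB. Absorbance at 560 nm gave relative protein, fitted bidirectionally relative to DMSO.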

Assay [12] is described as follows: BSK_SAg_SRB: Viability Assessment in the BioMAP Diversity Plus: SAg Assay (AID 2283096).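 Also: cells read one day after compound addition; hits may be either gain or loss of signal compared with DMSO.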 As to conditions: primary human HUVEC with PBMC. The procedure, abridged:
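Human umbilical vein endothelial cells co-cultured with PBMC, read 24 h after compound dosing. Total protein measured by sulforhodamine B staining (0.1% SRB after 10% TCA fixation, absorbance 560 nm); bidirectional fit versus DMSO baseline.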

The target of assay [13] is human CYP1A1, CYP1A1 (gene 1543) (UniProt P04798). Kind of assay: NVS_ADME_hCYP1A1: NovaScreen (NVS) CYP450-related Enzyme Activity (ADME) Assay for human CYP1A1 (AID 2283100; active = hit-call score of the fitted dose curve at least 0.9, where 1 is the maximum). The method, boiled down: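 Compounds first went through duplicate single-concentration testing at 10 uM against purified CYP1A1. Those passing a threshold such as 30% inhibition entered singleton dose-response, highest concentration 20 uM. Signal was fluorescence measured after 1 hour.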
Sequence of human CYP1A1, CYP1A1 (gene 1543) (P04798 whole entry, looked up): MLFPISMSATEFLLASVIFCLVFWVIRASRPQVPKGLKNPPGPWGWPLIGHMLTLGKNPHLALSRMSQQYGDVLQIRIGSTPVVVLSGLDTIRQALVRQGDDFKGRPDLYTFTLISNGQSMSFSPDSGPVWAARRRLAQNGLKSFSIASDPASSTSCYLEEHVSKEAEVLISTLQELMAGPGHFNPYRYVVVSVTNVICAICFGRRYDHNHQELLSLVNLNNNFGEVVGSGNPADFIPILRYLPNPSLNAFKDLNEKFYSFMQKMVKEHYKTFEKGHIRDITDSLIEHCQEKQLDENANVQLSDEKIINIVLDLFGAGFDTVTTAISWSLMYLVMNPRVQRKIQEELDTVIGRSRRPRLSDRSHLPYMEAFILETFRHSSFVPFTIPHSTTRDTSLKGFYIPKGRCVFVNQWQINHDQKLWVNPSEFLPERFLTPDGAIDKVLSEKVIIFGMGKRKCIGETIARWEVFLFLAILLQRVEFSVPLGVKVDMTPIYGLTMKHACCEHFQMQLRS

Assay [14] addresses human CYP19A1, CYP19A1 (gene 1588) (UniProt P11511). Kind of assay: NVS_ADME_hCYP19A1: NovaScreen (NVS) CYP450-related Enzyme Activity (ADME) Assay for human CYP19A1 (AID 2283098; active = hit-call score of the fitted dose curve at least 0.9, where 1 is the maximum;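 as to AC50: potency for inhibitors seen as loss of fluorescent enzyme signal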). The procedure, abridged: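 Recombinant enzyme in a cell-free format, read 0.5 h after dosing by fluorescence from a fluorogenic substrate. Loss of signal was fitted against acetonitrile as baseline. Primary screen in duplicate at 10 uM, actives then tested in concentration series.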

Assay [15] concerns the target human CYP2B6, CYP2B6 (gene 1555) (UniProt P20813). Description: NVS_ADME_hCYP2B6: NovaScreen (NVS) CYP450-related Enzyme Activity (ADME) Assay for human CYP2B6 (AID 2283101; active = hit-call score of the fitted dose curve at least 0.9, where 1 is the maximum). The procedure, abridged:
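Fluorescence-based enzyme activity of recombinant human CYP2B6, measured 1 h post-dose against acetonitrile vehicle baseline. Screened at a single concentration of 10 uM in duplicate before concentration-response follow-up.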

Read-out in assay [16]: Monokine induced gamma interferon (MIG), CXCL9 (gene 4283)
Description: BSK_SAg_MIG: BioMAP Diversity Plus: SAg Assay for Monokine induced gamma interferon (MIG) Biomarker Activity (AID 2283092). The following applies: primary human HUVEC with PBMC; actives raise or lower the signal. The procedure, abridged: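 ELISA readout of MIG/CXCL9; primary human umbilical vein endothelial cells co-cultured with peripheral blood mononuclear cells; 24 h post-dose; gain/loss fit vs DMSO baseline.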

Sequence of human CYP19A1, CYP19A1 (gene 1588) (P11511 whole entry, looked up): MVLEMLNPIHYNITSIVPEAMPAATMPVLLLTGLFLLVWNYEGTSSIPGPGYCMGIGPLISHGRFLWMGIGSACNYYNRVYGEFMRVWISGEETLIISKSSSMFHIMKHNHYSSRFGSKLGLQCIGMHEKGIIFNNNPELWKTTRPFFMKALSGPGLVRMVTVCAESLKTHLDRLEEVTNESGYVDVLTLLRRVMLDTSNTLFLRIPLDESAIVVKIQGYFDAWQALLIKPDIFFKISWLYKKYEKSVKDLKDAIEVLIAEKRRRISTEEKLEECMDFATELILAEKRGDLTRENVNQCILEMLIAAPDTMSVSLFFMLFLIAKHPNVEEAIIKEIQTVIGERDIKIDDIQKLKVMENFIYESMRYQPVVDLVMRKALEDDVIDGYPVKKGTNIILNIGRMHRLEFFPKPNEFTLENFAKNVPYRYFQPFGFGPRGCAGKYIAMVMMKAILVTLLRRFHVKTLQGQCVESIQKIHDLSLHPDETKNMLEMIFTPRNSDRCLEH
Sequence of E-selectin (Homo sapiens) (P16581 whole entry, looked up): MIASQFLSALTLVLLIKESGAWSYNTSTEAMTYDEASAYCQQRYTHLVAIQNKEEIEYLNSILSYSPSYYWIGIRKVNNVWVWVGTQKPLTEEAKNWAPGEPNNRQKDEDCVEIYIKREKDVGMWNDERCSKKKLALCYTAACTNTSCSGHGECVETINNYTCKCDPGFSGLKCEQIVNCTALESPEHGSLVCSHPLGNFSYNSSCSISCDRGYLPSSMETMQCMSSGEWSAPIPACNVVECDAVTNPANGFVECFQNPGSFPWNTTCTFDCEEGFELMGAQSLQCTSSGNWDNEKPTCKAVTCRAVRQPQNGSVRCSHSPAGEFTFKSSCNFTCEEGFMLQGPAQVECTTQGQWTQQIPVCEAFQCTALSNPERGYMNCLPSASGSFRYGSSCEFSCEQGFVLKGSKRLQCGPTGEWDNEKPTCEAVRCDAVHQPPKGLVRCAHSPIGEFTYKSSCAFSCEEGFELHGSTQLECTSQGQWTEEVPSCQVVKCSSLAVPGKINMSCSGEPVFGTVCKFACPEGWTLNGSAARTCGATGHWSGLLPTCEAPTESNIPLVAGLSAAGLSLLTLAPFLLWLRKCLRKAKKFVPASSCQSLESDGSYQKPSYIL
Sequence of Tumor necrosis factor (Homo sapiens) (P01375 whole entry, looked up): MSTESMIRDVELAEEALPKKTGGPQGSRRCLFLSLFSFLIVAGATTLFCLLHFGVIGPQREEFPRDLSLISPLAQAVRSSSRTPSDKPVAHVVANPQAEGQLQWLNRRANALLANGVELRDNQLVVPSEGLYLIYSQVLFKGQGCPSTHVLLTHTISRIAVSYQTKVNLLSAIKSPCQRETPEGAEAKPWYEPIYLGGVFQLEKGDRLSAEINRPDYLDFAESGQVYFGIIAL
Sequence of human CYP2B6, CYP2B6 (gene 1555) (P20813 whole entry, looked up): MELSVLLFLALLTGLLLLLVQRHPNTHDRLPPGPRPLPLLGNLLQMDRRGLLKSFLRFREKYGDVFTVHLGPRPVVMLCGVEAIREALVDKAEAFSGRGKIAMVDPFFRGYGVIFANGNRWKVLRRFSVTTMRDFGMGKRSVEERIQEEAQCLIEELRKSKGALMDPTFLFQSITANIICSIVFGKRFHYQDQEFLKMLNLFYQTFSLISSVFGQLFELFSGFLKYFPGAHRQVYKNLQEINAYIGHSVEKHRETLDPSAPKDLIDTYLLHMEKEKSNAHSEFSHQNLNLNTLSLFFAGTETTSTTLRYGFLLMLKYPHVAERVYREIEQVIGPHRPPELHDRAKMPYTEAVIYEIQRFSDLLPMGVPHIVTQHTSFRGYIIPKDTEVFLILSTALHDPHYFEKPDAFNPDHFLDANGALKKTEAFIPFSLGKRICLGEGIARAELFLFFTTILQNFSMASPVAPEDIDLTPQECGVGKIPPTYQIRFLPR

Turning to `C[C@]12CCC(=O)C=C1CC[C@@H]1[C@@H]2CC[C@@]2(C)[C@H]1CC[C@]2(C)O`, the outcome in [1], in [2], in assay [3], in assay [4], in [5] and in assay [6] was inactive. Besides, the outcome in the assay with CD38, CD38 (gene 952) is “inactive”; with CD40, CD40 (gene 958) it was “inactive”; with CD69, CD69 (gene 969), “inactive”; in [7], “inactive”; in assay [8], “inactive”; in assay [9], “inactive”. Moreover, the outcome in assay [10], in assay [11] and in assay [12] was inactive.
Take `CO/C=C(/C(=O)OC)c1ccccc1COc1cccc(C(F)(F)F)n1`: the AC50 was 4.01 µM (active) in [1]; 12 µM (active) in [3]; 0.783 µM (active) in assay [5]; 13.4 µM (active) in assay [6]; 6.48 µM (active) with CD38, CD38 (gene 952); 7.75 µM (active) with CD40, CD40 (gene 958). Moreover, the AC50 in the assay with CD69, CD69 (gene 969) was 5.07 µM (active); in [7], 8.9 µM (active); in [8] it was 6.75 µM (active); in assay [9], 1.17 µM (active); in assay [10], 5.66 µM (active); in [11] it was 4.57 µM (active). The AC50 in assay [12] is 9.02 µM (active). Also, the outcome in [2], in assay [4] and in [13] was inactive.
In the case of `ClC1=C(Cl)[C@]2(Cl)[C@@H]3[C@@H](Cl)[C@H]4O[C@H]4[C@@H]3C1(Cl)C2(Cl)Cl`, the outcome was “inactive” in assay [1]; “inactive” in [2]; “inactive” in assay [3]; “inactive” in assay [4]; “inactive” in assay [6]; “inactive” with CD69, CD69 (gene 969). The result in assay [7], in assay [9], in [10] and in assay [14] was inactive. Further, the AC50 was 2.42 µM (active) in [5]; 8.15 µM (active) in the assay with CD38, CD38 (gene 952); 11.6 µM (active) in the assay with CD40, CD40 (gene 958); 9.42 µM (active) in assay [8]; 14.7 µM (active) in [11]; 10.6 µM (active) in [12]. For the same compound, the half-maximal activity concentration (AC50) in assay [15] is 7.84 µM (active).
With `c1cc2ccc3cccc4ccc(c1)c2c34`, the outcome in assay [1], in assay [2], in assay [3], in assay [4], in assay [5] and in assay [6] was inactive. The outcome in [7], in assay [8], in [16], in assay [9], in [10] and in assay [11] was inactive. The result in assay [12] was inactive. Moreover, the half-maximal activity concentration (AC50) is 11.5 µM (active) with CD38, CD38 (gene 952) and 4.13 µM (active) with CD69, CD69 (gene 969).
With `Clc1ccc(C(Cl)(Cl)Cl)cc1`, the result in assay [1], in assay [2], in assay [3], in assay [4], in [5] and in assay [6] was inactive. Further, the outcome in the assay with CD38, CD38 (gene 952) is “inactive”; in the assay with CD40, CD40 (gene 958), “inactive”; in the assay with CD69, CD69 (gene 969), “inactive”; in assay [7], “inactive”; in assay [8], “inactive”; in assay [16], “inactive”. Besides, the outcome in [9], in assay [10], in [11] and in assay [12] was inactive.
`CC(C)(O)C(=O)Nc1ccc([N+](=O)[O-])c(C(F)(F)F)c1`: the outcome in assay [1] is “inactive”; in assay [4] it was “inactive”; in assay [5] it was “inactive”; in assay [6], “inactive”; with CD38, CD38 (gene 952), “inactive”; in the assay with CD40, CD40 (gene 958) it was “inactive”. Moreover, the outcome with CD69, CD69 (gene 969) is “inactive”; in assay [7], “inactive”; in [16], “inactive”; in [9] it was “inactive”; in [10], “inactive”; in assay [11] it was “inactive”. The result in [12] and in [14] was inactive. Also, the AC50 in assay [2] was 0.024 µM (active); in [3] it was 23.1 µM (active); in [14], 6.99 µM (active) and 5.59 µM (active).
